From PubChem BioAssay (NCATS)
Where “and” joins values, the source holds several entries; their conditions need not be identical. Identical values can stand only once. Results filed as inconclusive are left out. Entries that show only a call come without a potency. Calls of active or inactive are those of the source. Unless noted, the call rests on the fitted dose curve.

What was measured:
[1] = target: Glucocorticoid receptor (Homo sapiens) (UniProt P04150); assay: qHTS assay for small molecule antagonists of glucocorticoid receptor signaling (AID 588533; active means well fitted inhibition curve with a large enough effect in the signal ratio, with a control signal flat, not every such curve was filed as active; the % refers to the signal ratio;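 further: cells stimulated with 2 nM dexamethasone as agonist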)
Chain of Glucocorticoid receptor (Homo sapiens) (P04150 whole entry, looked up): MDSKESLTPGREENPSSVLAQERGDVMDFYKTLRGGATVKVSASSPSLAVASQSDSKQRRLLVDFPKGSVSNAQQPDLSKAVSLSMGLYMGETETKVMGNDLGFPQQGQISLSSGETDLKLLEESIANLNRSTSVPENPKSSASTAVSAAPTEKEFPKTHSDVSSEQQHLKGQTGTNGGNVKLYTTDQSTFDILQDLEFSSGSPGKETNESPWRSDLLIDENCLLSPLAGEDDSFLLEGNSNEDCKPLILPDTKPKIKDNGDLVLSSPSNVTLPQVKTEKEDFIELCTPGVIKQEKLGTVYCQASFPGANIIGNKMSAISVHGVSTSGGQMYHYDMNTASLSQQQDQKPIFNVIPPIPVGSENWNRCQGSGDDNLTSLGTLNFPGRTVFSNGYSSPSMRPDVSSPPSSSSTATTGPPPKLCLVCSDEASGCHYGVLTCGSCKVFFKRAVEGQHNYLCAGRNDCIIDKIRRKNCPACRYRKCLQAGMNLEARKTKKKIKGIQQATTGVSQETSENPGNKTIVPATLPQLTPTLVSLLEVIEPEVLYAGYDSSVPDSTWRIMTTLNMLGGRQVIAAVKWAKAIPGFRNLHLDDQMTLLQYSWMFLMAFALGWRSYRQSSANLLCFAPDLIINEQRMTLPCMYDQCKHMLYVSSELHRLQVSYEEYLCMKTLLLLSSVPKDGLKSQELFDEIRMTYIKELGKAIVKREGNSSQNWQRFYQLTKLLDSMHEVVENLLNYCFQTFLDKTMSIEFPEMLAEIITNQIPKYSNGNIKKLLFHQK
Summary of the method: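 Antagonist-mode qHTS: compound titrations added to GRE-bla HeLa cells, then dexamethasone 2 nM final; 18 h, 37 C. CCF4 FRET fluorescence normalized to dexamethasone and DMSO; IC50 from Hill fit.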

[2] = qHTS assay for small molecule antagonists of peroxisome proliferator-activated receptor delta signaling (AID 588535; active means well fitted inhibition curve with a large enough effect in the signal ratio, with a control signal flat, not every such curve was filed as active; the % refers to the signal ratio;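 on max response: cells co-treated with a PPAR-delta agonist as stimulator during compound exposure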); conditions: HEK293T PPARd-UAS-bla, beta-lactamase FRET ratio, 18 h; 460 nm channel
Summary of the method: (§1)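 Inhibition of PPAR-delta response element-driven beta-lactamase expression is measured in HEK293T cells exposed to a compound titration series for 18 hrs at 37 C. Half-maximal inhibition comes from Hill equation fitting.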

[3] = target: Peroxisome proliferator-activated receptor delta (Homo sapiens) (UniProt Q03181); assay: as above
Chain of Peroxisome proliferator-activated receptor delta (Homo sapiens) (Q03181 whole entry, looked up): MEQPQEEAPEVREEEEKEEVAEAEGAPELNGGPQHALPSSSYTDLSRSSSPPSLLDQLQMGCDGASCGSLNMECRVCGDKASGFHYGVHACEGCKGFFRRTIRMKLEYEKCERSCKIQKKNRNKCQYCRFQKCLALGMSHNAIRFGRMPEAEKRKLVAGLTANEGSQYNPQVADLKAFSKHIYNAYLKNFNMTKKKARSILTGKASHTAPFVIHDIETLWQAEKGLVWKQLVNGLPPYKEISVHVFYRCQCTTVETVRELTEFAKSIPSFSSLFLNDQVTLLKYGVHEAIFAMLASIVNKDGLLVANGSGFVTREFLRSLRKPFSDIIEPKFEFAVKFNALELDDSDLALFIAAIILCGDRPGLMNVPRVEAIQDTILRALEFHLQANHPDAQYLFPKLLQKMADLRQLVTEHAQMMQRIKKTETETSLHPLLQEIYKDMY
Summary of the method: as §1

[4] = target: Peroxisome proliferator-activated receptor gamma (Homo sapiens) (UniProt P37231); assay: qHTS assay for small molecule agonists of peroxisome proliferator-activated receptor gamma signaling (AID 588536; active means well fitted curve in the direction sought with a large enough effect in the signal ratio, with a control signal flat, not every such curve was filed as active; the % refers to the signal ratio)
Chain of Peroxisome proliferator-activated receptor gamma (Homo sapiens) (P37231 whole entry, looked up): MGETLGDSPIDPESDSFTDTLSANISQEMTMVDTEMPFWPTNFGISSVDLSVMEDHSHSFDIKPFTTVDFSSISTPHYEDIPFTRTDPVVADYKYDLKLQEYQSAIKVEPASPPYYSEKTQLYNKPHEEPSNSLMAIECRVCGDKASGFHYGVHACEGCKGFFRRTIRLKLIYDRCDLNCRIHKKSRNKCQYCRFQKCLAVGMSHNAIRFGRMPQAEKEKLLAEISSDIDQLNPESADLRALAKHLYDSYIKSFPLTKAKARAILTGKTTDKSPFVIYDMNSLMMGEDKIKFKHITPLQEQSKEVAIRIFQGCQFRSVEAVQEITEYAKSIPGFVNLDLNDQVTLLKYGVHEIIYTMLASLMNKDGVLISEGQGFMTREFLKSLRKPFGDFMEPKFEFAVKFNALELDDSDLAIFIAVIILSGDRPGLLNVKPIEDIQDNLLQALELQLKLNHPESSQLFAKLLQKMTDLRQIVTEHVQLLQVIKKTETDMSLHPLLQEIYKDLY
Summary of the method: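 Cells were plated and held 6–6.5 h at 37 C, then compounds were added as a titration series. After a further 16 h, CCF4 dye was loaded for 2 h at room temperature and emission at 460/530 nm recorded.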

[5] = target: Peroxisome proliferator-activated receptor gamma (Homo sapiens) (UniProt P37231); assay: qHTS assay for small molecule antagonists of peroxisome proliferator-activated receptor gamma signaling (AID 588537; active means well fitted inhibition curve with a large enough effect in the signal ratio, with a control signal flat, not every such curve was filed as active; the % refers to the signal ratio;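 further: reporter cells co-stimulated with 50 nM rosiglitazone agonist during compound treatment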)
Summary of the method: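 Compounds are tested as concentration series for inhibition of rosiglitazone-driven (50 nM) reporter expression in GeneBLAzer PPAR-gamma-UAS-bla HEK293 cells. After 16 h at 37 C, CCF4 substrate is added for 2 h at room temperature and blue/green fluorescence is measured.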

[6] = target: Vitamin D3 receptor (Homo sapiens) (UniProt P11473); assay: qHTS assay for small molecule antagonists of vitamin D receptor signaling (AID 588541);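 further: receptor activated by calcitriol during compound treatment; series mostly up to about 77 µM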
Chain of Vitamin D3 receptor (Homo sapiens) (P11473 whole entry, looked up): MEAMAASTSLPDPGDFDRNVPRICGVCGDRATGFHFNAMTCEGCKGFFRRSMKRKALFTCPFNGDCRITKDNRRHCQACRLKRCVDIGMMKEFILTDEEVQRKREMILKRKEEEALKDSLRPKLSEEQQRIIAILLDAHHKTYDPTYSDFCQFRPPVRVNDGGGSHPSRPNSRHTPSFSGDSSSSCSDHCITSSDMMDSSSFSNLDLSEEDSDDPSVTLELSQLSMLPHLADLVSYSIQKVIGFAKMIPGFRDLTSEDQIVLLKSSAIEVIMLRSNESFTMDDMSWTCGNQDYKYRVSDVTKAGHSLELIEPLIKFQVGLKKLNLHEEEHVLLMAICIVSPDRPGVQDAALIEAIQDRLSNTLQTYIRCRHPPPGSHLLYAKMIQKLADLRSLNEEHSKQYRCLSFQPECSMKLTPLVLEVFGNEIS
Summary of the method: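 VDR-UAS-bla HEK293T cells (2000/well, 2% charcoal-stripped FBS) were treated with titrated compounds plus 1-alpha,25-dihydroxyvitamin D3 (50 nM or 3 nM final) for 16 h at 37 C. CCF4 beta-lactamase fluorescence was read; Hill fits gave IC50.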

[7] = target: Vitamin D3 receptor (Homo sapiens) (UniProt P11473); assay: qHTS assay for small molecule agonists of vitamin D receptor signaling (AID 588543)
Summary of the method: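 β-lactamase reporter, VDR-UAS-bla HEK293T, agonist mode. Cells plated 5 h at 37 °C, compound titration 16 h at 37 °C, CCF4 dye 2 h RT, ratio 460/530 nm. Hill fit → EC50, efficacy vs 50 nM 1α,25-(OH)2D3.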

NC(=O)c1cccc([N+](=O)[O-])c1
outcome [1]: inactive
max response [2]: -10.1%
Potency [3]: inactive
outcome [4]: inactive
outcome [5]: inactive

c1ccc2c(c1)Oc1ccccc1S2
outcome [1]: inactive
max response [2]: 19.7%
Potency [3]: inactive
outcome [6]: inactive
outcome [7]: inactive

CC(=O)c1nccs1
outcome [1]: inactive
max response [2]: -6.53%
Potency [3]: inactive
outcome [4]: inactive
outcome [6]: inactive
outcome [7]: inactive

Cc1cccc2ccccc12
outcome [4]: inactive
outcome [5]: inactive
outcome [7]: inactive

CCCCCCCCN
max response [2]: 13.3%
Potency [3]: inactive
outcome [4]: inactive
outcome [5]: inactive
outcome [6]: inactive
outcome [7]: inactive

Cc1ccccc1C(=O)O
outcome [4]: inactive
outcome [6]: inactive
outcome [7]: inactive

c1ccc(Nc2ccccc2)cc1
max response [2]: -10.2% and 19.6%
Potency [3]: inactive
outcome [4]: inactive
outcome [5]: inactive
outcome [6]: inactive
outcome [7]: inactive

CC(C)(C)OCC1CO1 (centres undefined)
outcome [4]: inactive
outcome [6]: inactive
outcome [7]: inactive

O=C(O)CN(CC(=O)O)CC(=O)O
outcome [4]: inactive
outcome [5]: inactive

CCCCC(CC)CNCC(CC)CCCC (centres undefined)
max response [2]: 11.3%
Potency [3]: inactive
outcome [6]: inactive
outcome [7]: inactive

COC(=O)CS
outcome [5]: inactive
outcome [6]: inactive
outcome [7]: inactive

C[C@@H]1CC2(OC3C[C@@]4(C)C5=CC[C@H]6C(C)(C)C(O[C@@H]7OC[C@@H](O)[C@H](O)[C@H]7O)CC[C@@]67C[C@@]57CC[C@]4(C)C31)OC(O)C1(C)OC21 (some centres undefined)
outcome [6]: inactive

Cc1ccc2c(c1[N+](=O)[O-])C(=O)c1ccccc1C2=O
outcome [4]: inactive
outcome [6]: inactive
outcome [7]: inactive

COC(=O)c1ccccc1
max response [2]: 19.3%
Potency [3]: inactive
outcome [4]: inactive
outcome [5]: inactive
outcome [6]: inactive
outcome [7]: inactive

CCC=O
max response [2]: -3.11%
Potency [3]: inactive
outcome [4]: inactive
outcome [6]: inactive
outcome [7]: inactive

O=C(O)c1ccc(C(=O)O)cc1
max response [2]: 14.5% and 21.9%
Potency [3]: inactive
outcome [4]: inactive
outcome [5]: inactive
outcome [6]: inactive
outcome [7]: inactive

COc1ccc(N=[N+]([O-])c2ccc(OC)cc2)cc1
max response [2]: 8.26%
Potency [3]: inactive
outcome [4]: inactive
outcome [6]: inactive
outcome [7]: inactive

O=[N+]([O-])c1ccccc1CCO
max response [2]: -6.01%
Potency [3]: inactive
outcome [4]: inactive
outcome [6]: inactive
outcome [7]: inactive

CC(=O)c1cc(C)oc1C
max response [2]: -4.12%
Potency [3]: inactive
outcome [4]: inactive
outcome [6]: inactive
outcome [7]: inactive

ON=C1CCCCC1
max response [2]: -2.32%
Potency [3]: inactive
outcome [4]: inactive
outcome [5]: inactive
outcome [7]: inactive

N#CCc1ccccc1[N+](=O)[O-]
max response [2]: 42%
Potency [3]: inactive
outcome [4]: inactive
outcome [6]: inactive
outcome [7]: inactive

CSc1ccc(C=O)cc1
outcome [4]: inactive
outcome [6]: inactive
outcome [7]: inactive

CC(=O)CCc1ccccc1
outcome [4]: inactive
outcome [7]: inactive

CC(=O)c1ccccc1[N+](=O)[O-]
max response [2]: 4.84%
Potency [3]: inactive
outcome [4]: inactive
outcome [5]: inactive
outcome [7]: inactive

COC(=O)CC#N
outcome [4]: inactive
outcome [5]: inactive
outcome [6]: inactive
outcome [7]: inactive

CC(=O)OCc1ccco1
max response [2]: -12.4%
outcome [4]: inactive
outcome [7]: inactive

NC(=O)c1ccccc1[N+](=O)[O-]
max response [2]: -1.98%
outcome [4]: inactive
outcome [5]: inactive

CC1CCCO1 (centres undefined)
max response [2]: 6.05%
Potency [3]: inactive
outcome [4]: inactive
outcome [6]: inactive
outcome [7]: inactive

CC1=C(/C=C/C(C)=C/C=C/C(C)=C\C=O)C(C)(C)CCC1
outcome [6]: inactive
outcome [7]: inactive

CC1(N)CCC(C(C)(C)N)CC1 (centres undefined)
outcome [4]: inactive
outcome [6]: inactive
outcome [7]: inactive

CC(=O)Nc1ccc(C)cc1
max response [2]: -10.7%
Potency [3]: inactive
outcome [4]: inactive
outcome [6]: inactive
outcome [7]: inactive

CCOc1cccc(N)c1
max response [2]: -10.6%
Potency [3]: inactive
outcome [4]: inactive
outcome [5]: inactive
outcome [7]: inactive

CCN(C(=O)N(CC)c1ccccc1)c1ccccc1
outcome [4]: inactive

Cc1cccc(C(=O)O)c1[N+](=O)[O-]
outcome [4]: inactive
outcome [5]: inactive
outcome [6]: inactive
outcome [7]: inactive

Cc1cccc(C)c1O
max response [2]: -20.4%
Potency [3]: inactive
outcome [4]: inactive
outcome [5]: inactive
outcome [6]: inactive
outcome [7]: inactive

Cc1ccc(C(C)(C)C)cc1
max response [2]: -8.71%
outcome [4]: inactive
outcome [7]: inactive

CCCCCNCCCCC
max response [2]: -18.6%
Potency [3]: inactive
outcome [4]: inactive
outcome [6]: inactive
outcome [7]: inactive

C=C(C)C(=O)OCC(C)O (centres undefined)
max response [2]: 24.5%
Potency [3]: inactive
outcome [6]: inactive
outcome [7]: inactive

ClC/C=C/CCl
outcome [4]: inactive
outcome [5]: inactive
outcome [6]: inactive
outcome [7]: inactive

C/C=C(/C)C#N
max response [2]: 26.2%
Potency [3]: inactive
outcome [4]: inactive
outcome [6]: inactive

C=C(C)C(N)=O
outcome [4]: inactive
outcome [6]: inactive
outcome [7]: inactive

[O-]/[N+](=N\O)c1ccccc1
outcome [4]: inactive
outcome [6]: inactive
outcome [7]: inactive

CCCCOCCOCCSC#N
max response [2]: 34.7%
Potency [3]: inactive
outcome [4]: inactive
outcome [6]: inactive
outcome [7]: inactive
